# Reference: PubChem BioAssay (NCATS)
# Where “and” joins values, the source holds several entries; their conditions need not be identical. Identical values can stand only once. Records with an inconclusive call do not appear. Calls of active or inactive are those of the source. Unless noted, the call rests on the fitted dose curve; in most records, active means well fitted curve in either direction with a large enough effect (not every such curve was filed as active); inconclusive means small, poorly fitted or top-dose-only effect, or another doubt; inactive means flat fitted curve, though single readings scatter.
# Assays:
# [1] = biological target: Lysosomal acid glucosylceramidase (Homo sapiens) (UniProt P04062); assay: Glucocerebrosidase-p2 (AID 348; in the data active means potency below about 10 µM; further: potency means the concentration at half of the fitted maximal effect); details: purified GBA, blue fluorogenic substrate, 40 min
# Lysosomal acid glucosylceramidase (Homo sapiens), sequence (P04062 whole entry, looked up): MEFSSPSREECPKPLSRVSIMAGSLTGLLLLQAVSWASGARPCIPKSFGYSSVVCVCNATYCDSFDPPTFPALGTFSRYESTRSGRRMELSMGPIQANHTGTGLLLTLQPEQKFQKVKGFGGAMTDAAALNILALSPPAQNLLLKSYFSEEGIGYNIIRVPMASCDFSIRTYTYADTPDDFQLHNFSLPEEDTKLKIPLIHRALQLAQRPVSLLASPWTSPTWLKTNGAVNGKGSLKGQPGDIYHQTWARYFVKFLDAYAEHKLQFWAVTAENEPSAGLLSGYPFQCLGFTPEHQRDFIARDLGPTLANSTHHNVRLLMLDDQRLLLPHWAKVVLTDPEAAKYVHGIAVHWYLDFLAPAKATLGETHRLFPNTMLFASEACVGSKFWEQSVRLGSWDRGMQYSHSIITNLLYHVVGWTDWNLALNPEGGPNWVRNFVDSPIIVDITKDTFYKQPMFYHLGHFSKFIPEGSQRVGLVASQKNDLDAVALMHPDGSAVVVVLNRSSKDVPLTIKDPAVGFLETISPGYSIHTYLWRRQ
# Procedure, shortened: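 Compounds titrated from 0.6 nM upwards against 0.2 nM enzyme in pH 5.9 citric acid/KH2PO4, taurocholate, tween-20; blue fluorogenic substrate 80 uM, 40 min room temperature, stopped and read Ex 365/Em 440 for AC50.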
# [2] = biological target: Cytochrome P450 1A2 (Homo sapiens) (UniProt P05177); assay: p450-cyp1a2 (AID 410; calls by dose curve; further: potency means the concentration at half of the fitted maximal effect;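 on activity change, negative = inhibition: -100% = full effect of reference inhibitor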); details: recombinant CYP1A2, luciferin-ME demethylation, luminescence; series mostly up to 57 µM
# Cytochrome P450 1A2 (Homo sapiens), sequence (P05177 whole entry, looked up): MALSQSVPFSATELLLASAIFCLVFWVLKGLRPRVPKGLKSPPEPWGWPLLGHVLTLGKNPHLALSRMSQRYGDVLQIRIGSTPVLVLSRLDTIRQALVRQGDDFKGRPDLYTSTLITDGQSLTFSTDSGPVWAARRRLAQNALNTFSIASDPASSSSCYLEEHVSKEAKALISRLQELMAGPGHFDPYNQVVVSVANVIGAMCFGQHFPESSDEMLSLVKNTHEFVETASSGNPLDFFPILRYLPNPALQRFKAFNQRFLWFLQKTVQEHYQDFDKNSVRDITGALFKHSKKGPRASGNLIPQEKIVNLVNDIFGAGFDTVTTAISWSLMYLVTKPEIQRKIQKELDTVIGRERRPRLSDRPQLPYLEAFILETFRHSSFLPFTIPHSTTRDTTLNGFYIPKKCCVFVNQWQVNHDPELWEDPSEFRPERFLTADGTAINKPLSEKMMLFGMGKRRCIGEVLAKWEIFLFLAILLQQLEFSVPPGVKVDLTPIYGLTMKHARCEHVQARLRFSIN
# Procedure, shortened: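 Human CYP1A2 (20nM) demethylated Luciferin-ME at its Km (100uM) in 100mM KPO4. After 10 min compound preincubation, NADPH regeneration ran the reaction 60 min at room temperature. Luciferin was read by luminescence, normalized to 57 uM furafylline.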
# [3] = NFAT Signaling Pathway (AID 444); details: Jurkat NFAT-bla M1, carbachol, beta-lactamase ratio, 5 h;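 further: carbachol stimulus at about its EC50 of 1 µM final; on the % scale 0 is the no-effect control and ±100 the full control effect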
# Procedure, shortened: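 Jurkat cells with NFAT-driven β-lactamase reporter and co-expressed M1 receptor, stimulated with carbachol (final 1 uM, ~EC50), compound titration, 5 h at 37 °C. CCF4 loaded 1 h at RT; 460/530 nm ratio gave %activity and AC50.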
# [4] = Stat Signaling Pathway (AID 446); details: ME-180 SIE beta-lactamase reporter, IL-6 stimulated, 5 h;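 further: ME-180 cervical cancer cells given 40 pM IL-6 alongside compound; SIE-controlled beta-lactamase reporter measured as 460/530 nm FRET emission ratio; on the % scale 0 is the no-effect control and ±100 the full control effect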
# Procedure, shortened: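 Reporter line: ME-180 cervical carcinoma, SIE-beta-lactamase. Treatment: compound with 40 pM IL-6, 5 hrs, 37 C, in low-serum OPTI-MEM with 10 mM HEPES pH 7.3. Detection: 460/530 nm fluorescence.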
# [5] = biological target: Glucocorticoid receptor (Homo sapiens) (UniProt P04150); assay: GR-EFC Redistribution (AID 451; calls by dose curve; further: potency means the concentration at half of the fitted maximal effect); details: CHO-K1 GR-EFC translocation, beta-gal luminescence, 2 h
# Glucocorticoid receptor (Homo sapiens), sequence (P04150 whole entry, looked up, the tested form may be a part): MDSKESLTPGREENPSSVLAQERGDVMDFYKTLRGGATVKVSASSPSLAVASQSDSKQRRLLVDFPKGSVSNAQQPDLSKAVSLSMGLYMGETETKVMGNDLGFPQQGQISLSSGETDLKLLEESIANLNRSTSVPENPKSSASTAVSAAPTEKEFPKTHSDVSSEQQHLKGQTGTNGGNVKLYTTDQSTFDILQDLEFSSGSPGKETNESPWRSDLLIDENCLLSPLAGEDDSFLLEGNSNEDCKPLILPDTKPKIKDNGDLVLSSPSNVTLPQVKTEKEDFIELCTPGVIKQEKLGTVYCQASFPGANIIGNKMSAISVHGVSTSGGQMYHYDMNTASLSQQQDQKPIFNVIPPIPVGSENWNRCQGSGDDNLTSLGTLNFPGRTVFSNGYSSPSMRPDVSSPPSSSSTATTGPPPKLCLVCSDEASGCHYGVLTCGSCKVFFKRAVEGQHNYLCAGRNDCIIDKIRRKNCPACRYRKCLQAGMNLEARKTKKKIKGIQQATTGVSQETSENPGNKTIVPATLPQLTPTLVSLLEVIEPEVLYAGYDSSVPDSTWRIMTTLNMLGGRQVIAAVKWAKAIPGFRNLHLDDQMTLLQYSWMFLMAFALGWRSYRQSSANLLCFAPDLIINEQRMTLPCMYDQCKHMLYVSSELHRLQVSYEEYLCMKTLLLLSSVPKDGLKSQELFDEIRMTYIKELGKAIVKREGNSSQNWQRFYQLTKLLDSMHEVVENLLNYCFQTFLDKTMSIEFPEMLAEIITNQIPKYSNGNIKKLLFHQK
# Procedure, shortened: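 CHO-K1 cells expressing nuclear EA and GR-ED fragments of b-gal; compounds titrated up to 46 uM final, 2 h at 37 C. GR nuclear translocation read as complemented b-gal luminescence after 1 h RT detection.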
# [6] = biological target: Mitogen-activated protein kinase 10 (Mus musculus) (UniProt Q61831); assay: JNK3 AlphaScreen Assay (AID 530); details: JNK3 lysate, c-Jun phosphorylation; series mostly up to 57.1 µM;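 further: kinase came from lysate of stimulated human HepG2 cells; signal reports phosphorylation of biotinylated GST-cJun 1-79 at Ser73 with 10 µM ATP; on the % scale 0 is the no-effect control and ±100 the full control effect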
# Procedure, shortened: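 qHTS format: compounds tested as titrations against IL-1beta/TNF-alpha-activated HepG2 lysate JNK3 with biotin-GST-cJun substrate and 10 uM ATP at room temperature. Loss of anti-phospho-cJun AlphaScreen signal indicates inhibition.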
# [7] = biological target: 3',5'-cyclic-AMP phosphodiesterase 4B (Homo sapiens) (UniProt Q07343); assay: qHTS Assay for Inhibitors of PDE-IV (AID 607; active means well fitted activation curve with a large enough effect in the main read-out, with a control signal flat, not every such curve was filed as active; further: % of control where 0% means no effect); details: HEK293 ACTOne CNG channel cells, membrane potential fluorescence; series mostly up to 22.9 µM
# 3',5'-cyclic-AMP phosphodiesterase 4B (Homo sapiens), sequence (Q07343 whole entry, looked up): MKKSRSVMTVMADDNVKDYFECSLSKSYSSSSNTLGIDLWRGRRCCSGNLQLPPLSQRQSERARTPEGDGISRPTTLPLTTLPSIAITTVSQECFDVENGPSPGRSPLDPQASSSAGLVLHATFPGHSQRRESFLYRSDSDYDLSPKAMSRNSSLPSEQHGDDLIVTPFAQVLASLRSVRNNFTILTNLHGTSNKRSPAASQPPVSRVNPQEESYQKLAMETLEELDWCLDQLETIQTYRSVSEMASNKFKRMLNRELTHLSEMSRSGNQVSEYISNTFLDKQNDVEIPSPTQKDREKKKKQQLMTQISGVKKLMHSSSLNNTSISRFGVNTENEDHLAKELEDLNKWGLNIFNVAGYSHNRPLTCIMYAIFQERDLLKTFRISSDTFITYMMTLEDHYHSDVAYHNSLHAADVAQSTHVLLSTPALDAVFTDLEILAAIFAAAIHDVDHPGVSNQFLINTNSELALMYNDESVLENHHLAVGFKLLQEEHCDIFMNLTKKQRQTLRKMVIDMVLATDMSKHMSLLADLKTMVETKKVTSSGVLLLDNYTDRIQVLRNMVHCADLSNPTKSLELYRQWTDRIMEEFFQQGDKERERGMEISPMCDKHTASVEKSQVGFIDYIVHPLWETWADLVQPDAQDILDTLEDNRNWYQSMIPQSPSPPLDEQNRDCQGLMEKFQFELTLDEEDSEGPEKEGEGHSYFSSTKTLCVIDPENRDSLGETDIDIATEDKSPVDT
# Procedure, shortened: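 Cell-based read-out of cAMP via a modified cyclic nucleotide-gated channel and membrane potential dye (535/590 nm) in HEK293 cells expressing PDE4 endogenously. Compounds tested up to 22.9 uM final; 100 uM RO 20-1724 reference.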
# [8] = biological target: Cytochrome P450 3A4 (Homo sapiens) (UniProt P08684); assay: qHTS Assay for Activators of Cytochrome P450 3A4 (AID 885; active means well fitted curve in the direction sought with a large enough effect; an effect the other way counts as inactive or inconclusive; further: nearly all actives have a fitted effect of over 65% in size); details: recombinant CYP3A4, Luciferin-PPXE luminescence, 60 min; series mostly up to 57.1 µM
# Cytochrome P450 3A4 (Homo sapiens), sequence (P08684 whole entry, looked up): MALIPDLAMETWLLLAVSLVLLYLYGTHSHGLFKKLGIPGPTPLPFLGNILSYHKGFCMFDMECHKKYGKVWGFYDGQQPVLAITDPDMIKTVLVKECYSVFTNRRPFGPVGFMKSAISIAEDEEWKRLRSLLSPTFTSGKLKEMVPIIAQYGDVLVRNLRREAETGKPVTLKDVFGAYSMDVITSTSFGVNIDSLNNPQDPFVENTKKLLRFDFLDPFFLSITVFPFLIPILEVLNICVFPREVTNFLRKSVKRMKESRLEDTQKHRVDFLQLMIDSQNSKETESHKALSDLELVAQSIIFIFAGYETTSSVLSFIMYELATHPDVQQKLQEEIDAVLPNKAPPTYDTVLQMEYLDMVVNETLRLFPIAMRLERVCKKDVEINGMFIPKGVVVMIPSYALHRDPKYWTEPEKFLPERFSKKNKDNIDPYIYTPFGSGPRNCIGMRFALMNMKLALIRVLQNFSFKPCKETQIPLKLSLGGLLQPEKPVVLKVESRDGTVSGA
# Procedure, shortened: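 Signal was normalized against complete inhibition by 57 uM ketoconazole. The reaction used 20nM CYP3A4 with 25uM Luciferin-PPXE, 10-min compound preincubation and a 60-min NADPH-supported step at RT.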
# [9] = qHTS Assay for Lipid Storage Modulators (AID 1519; calls by dose curve); details: Drosophila S3 cells, BODIPY lipid droplet/cell ratio, laser cytometry, cells loaded with oleic acid
# Procedure, shortened: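 Cells seeded at 5,000 per well were treated with compounds over a concentration series and loaded with oleic acid (400 uM, as added). Lipid droplet fluorescence (488 nm excitation, 500-530 nm channel) was read by laser-scanning cytometry and normalized to 20 uM Triacsin C.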
# [10] = AP1 Signaling Pathway (AID 357); details: ME-180 AP-1-bla reporter, EGF-induced, beta-lactamase ratio, 5 h; further: on the % scale 0 is the no-effect control and ±100 the full control effect
# Procedure, shortened: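 ME-180 cells with beta-lactamase reporter under AP-1 response element, stimulated with EC50 EGF; compounds tested in titration series, 5 h at 37 °C. CCF4 substrate added 2.5 h at room temperature; 460/530 nm emission ratio gave %activity and AC50.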
# [11] = biological target: Glucocorticoid receptor (Homo sapiens) (UniProt P04150); assay: GR-GFP Redistribution (AID 450;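 active means compounds whose dose series gives a full or clear partial fitted curve of increased nuclear translocation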; further: potency means the concentration at half of the fitted maximal effect); details: U2OS GR-GFP nuclear translocation, laser cytometry, 2 h
# [12] = biological target: Ubiquitin carboxyl-terminal hydrolase 1 (Homo sapiens) (UniProt O94782); assay: Inhibitors of USP1/UAF1: Pilot qHTS (AID 504865; active means well fitted curve in the direction sought with a large enough effect; an effect the other way counts as inactive or inconclusive;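 further: rhodamine fluorescence freed from ubiquitin-rhodamine substrate followed over time; top concentration of the series differs between compounds; on the % scale 0 is the no-effect control and ±100 the full control effect; nearly all actives have a fitted effect of over 35% in size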); details: purified USP1/UAF1, Ub-rhodamine cleavage fluorescence; series mostly up to 54.9 µM
# Ubiquitin carboxyl-terminal hydrolase 1 (Homo sapiens), sequence (O94782 whole entry, looked up): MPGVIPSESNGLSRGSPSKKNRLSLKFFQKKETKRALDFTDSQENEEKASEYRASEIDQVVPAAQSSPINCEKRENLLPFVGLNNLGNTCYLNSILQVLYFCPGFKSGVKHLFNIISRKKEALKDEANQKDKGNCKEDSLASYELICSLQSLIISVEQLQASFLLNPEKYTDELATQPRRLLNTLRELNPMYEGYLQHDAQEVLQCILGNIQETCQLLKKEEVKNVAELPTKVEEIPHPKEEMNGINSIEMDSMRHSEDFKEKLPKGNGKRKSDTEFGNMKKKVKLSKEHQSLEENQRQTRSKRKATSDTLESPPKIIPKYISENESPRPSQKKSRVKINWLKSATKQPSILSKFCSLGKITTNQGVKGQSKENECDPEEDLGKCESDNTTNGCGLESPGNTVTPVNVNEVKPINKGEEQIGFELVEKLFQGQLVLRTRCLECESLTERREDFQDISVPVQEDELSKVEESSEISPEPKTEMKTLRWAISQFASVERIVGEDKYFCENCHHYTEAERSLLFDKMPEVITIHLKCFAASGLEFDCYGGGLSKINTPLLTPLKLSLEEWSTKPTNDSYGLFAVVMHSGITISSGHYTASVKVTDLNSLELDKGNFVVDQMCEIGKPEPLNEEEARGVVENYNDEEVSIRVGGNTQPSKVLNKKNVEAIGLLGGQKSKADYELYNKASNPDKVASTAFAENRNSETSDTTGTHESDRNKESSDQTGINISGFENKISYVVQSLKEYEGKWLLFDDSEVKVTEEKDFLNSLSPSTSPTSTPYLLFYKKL
# Procedure, shortened: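 1nM USP1/UAF1 + cpd, 15 min RT; start w/ Ub-Rho 150nM final; kinetic FL 480/540 nm, 6 reads q60 s. Buffer 50mM HEPES pH 7.8, 0.5mM EDTA, 1mM TCEP, 0.01% Tween-20, 0.1 mg/ml BSA.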
# [13] = biological target: ATP-dependent 6-phosphofructokinase (Trypanosoma brucei brucei) (UniProt O15648); assay: qHTS Assay to Find Inhibitors of T. brucei phosphofructokinase: hit validation (AID 492961; active means well fitted curve in the direction sought with a large enough effect; an effect the other way counts as inactive or inconclusive); details: T. brucei PFK, ADP-Glo luminescence; series mostly up to 24.3 µM
# ATP-dependent 6-phosphofructokinase (Trypanosoma brucei brucei), sequence (O15648 whole entry, looked up): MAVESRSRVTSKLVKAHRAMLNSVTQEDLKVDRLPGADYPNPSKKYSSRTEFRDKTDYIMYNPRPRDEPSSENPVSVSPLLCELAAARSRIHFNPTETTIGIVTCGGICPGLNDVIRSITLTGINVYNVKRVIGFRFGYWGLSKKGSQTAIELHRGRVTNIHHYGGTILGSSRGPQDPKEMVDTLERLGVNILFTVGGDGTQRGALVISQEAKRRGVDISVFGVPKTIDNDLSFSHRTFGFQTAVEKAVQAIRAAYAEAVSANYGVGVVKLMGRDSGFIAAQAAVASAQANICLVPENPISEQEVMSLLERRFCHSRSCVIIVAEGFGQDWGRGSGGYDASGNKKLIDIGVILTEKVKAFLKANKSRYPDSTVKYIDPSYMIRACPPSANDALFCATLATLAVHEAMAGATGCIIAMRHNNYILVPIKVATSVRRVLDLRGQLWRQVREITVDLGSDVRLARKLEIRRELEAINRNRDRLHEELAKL
# Procedure, shortened: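 Compounds titrated; %activity normalized to 0x and 1x enzyme controls, curve-fitted. Readout: ADP-Glo luminescence after 45 min room-temperature reaction of 1.25 nM PFK, 0.1 mM ATP, 0.5 mM F6P, pH 8.0.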
# [14] = qHTS profiling for inhibitors of Plasmodium falciparum proliferation (AID 504749; active means well fitted curve in the direction sought with a large enough effect; an effect the other way counts as inactive or inconclusive;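 further: 0% = DMSO vehicle and full inhibition = artemisinin control; nearly all actives have a fitted effect of over 60% in size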); details: P. falciparum in erythrocytes, SYBR Green DNA, 72 h, at 28.7 µM (top of the series)
# Procedure, shortened: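 Readout was DNA-dye fluorescence from lysed cultures, ex 485/em 535 nm. Parasitized red cells had grown 72 h with compound; data scaled between 0.29 uM artemisinin and DMSO wells and corrected using vehicle-only plates.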
# [15] = biological target: Cytochrome P450 2D6 (Homo sapiens) (UniProt P10635); assay: qHTS Assay for Inhibitors and Substrates of Cytochrome P450 2D6 (AID 891; active means well fitted curve in the direction sought with a large enough effect; an effect the other way counts as inactive or inconclusive; further: potency means the concentration at half of the fitted maximal effect; nearly all actives have a fitted effect of over 60% in size); details: recombinant CYP2D6, luciferin-ME EGE luminescence; series mostly up to 57.1 µM
# Cytochrome P450 2D6 (Homo sapiens), sequence (P10635 whole entry, looked up): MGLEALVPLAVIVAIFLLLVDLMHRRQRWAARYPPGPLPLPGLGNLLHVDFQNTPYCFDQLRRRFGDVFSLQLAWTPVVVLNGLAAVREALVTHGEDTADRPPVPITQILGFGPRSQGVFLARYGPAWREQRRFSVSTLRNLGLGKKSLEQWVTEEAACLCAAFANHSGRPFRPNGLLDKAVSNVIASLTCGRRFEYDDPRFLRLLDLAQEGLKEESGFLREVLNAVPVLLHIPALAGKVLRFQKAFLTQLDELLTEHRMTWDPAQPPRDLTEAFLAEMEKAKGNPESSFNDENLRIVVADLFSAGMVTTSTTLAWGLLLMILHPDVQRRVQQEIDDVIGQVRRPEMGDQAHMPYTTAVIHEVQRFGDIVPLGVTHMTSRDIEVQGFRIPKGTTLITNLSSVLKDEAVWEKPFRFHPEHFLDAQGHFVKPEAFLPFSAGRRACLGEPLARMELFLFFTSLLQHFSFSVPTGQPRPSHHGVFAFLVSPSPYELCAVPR
# Procedure, shortened: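 Human CYP2D6 (5 nM) with 30 uM Luciferin-ME EGE (at Km) in 100 mM KPO4, compound preincubated 10 min, then NADPH regeneration system for 60 min at room temperature. Luciferin read by luminescence; normalized to 1.43 uM quinidine.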
# [16] = at 7.69 µM (top of the series) unless noted
# [17] = measured here: cell count channel max response
# [18] = measured here: lipid channel max response
structure (smiles),measurement,setting,value
CN1CC[C@@]2(CCCN(C(=O)c3cccn3C)C2)C1,Potency,[1],> 11.4 µM (inactive)
same,Potency,[2],inactive
same,"activity change, negative = inhibition",[3]; [16],9.28% (inactive)
same,"activity, negative = inhibition",[4]; [16],-1.28% (inactive)
same,Potency,[5],> 46 µM (inactive)
same,Potency,[6],inactive
same,Potency,[7],inactive
same,Potency,[8],inactive
same,"activity change, negative = inhibition",[9]; at 57.5 µM (top of the series),2.7% (inactive)
same,max response,[9]; [17],-0.284%
same,max response,[9]; [18],4.15%
O=C(Nc1ccccc1)N1CCCC2(CCNCC2)C1,Potency,[1],> 11.4 µM (inactive)
same,"activity change, negative = inhibition",[10]; [16],-6.92% (inactive)
same,"activity change, negative = inhibition",[3]; [16],6.49% (inactive)
same,"activity, negative = inhibition",[4]; [16],4.83% (inactive)
same,Potency,[5],> 46 µM (inactive)
same,Potency,[6],inactive
same,Potency,[7],inactive
same,Potency,[8],inactive
same,"activity change, negative = inhibition",[9]; at 57.5 µM (top of the series),3.78% (inactive)
same,max response,[9]; [17],18%
same,max response,[9]; [18],25%
O=C(Oc1ccccc1)N1CCC2(CCCN(c3ccncc3)C2)CC1,Potency,[1],> 11.4 µM (inactive)
same,"activity change, negative = inhibition",[10]; [16],14.2% (inactive)
same,"activity change, negative = inhibition",[3]; [16],-80.6% (active)
same,"activity, negative = inhibition",[4]; [16],18.8% (inactive)
same,Potency,[5],> 46 µM (inactive)
same,Potency,[6],inactive
same,Potency,[7],inactive
same,"activity change, negative = inhibition",[9]; at 57.5 µM (top of the series),4.64% (inactive)
same,max response,[9]; [17],1.04%
same,max response,[9]; [18],10.6%
CCCCCN(CCCCC)C(=O)[C@H](CCC(=O)O)NC(=O)c1ccc(Cl)c(Cl)c1,"activity change, negative = inhibition",[10]; at 17.2 µM (top of the series),-2.01% (inactive)
same,"activity change, negative = inhibition",[10]; at 38 µM (top of the series),3.64% (inactive)
same,Potency,[2],inactive
same,"activity change, negative = inhibition",[3]; at 17.2 µM (top of the series),-6.01% (inactive)
same,"activity change, negative = inhibition",[3]; at 38 µM (top of the series),-3.5% (inactive)
same,"activity, negative = inhibition",[4]; at 17.2 µM (top of the series),-27.7% (inactive)
same,"activity, negative = inhibition",[4]; at 38 µM (top of the series),-25.5% (inactive)
same,Potency,[11],> 46 µM (inactive) and > 20.6 µM (inactive)
same,Potency,[5],> 46 µM (inactive) and > 20.6 µM (inactive)
same,Potency,[6],inactive
same,Potency,[8],inactive
same,"activity change, negative = inhibition",[9]; at 25.7 µM (top of the series),-1.39% (inactive)
same,max response,[9]; [17],-23.7%
same,max response,[9]; [18],-25%
same,Potency,[12],inactive
CCCN(CCC)C(=O)[C@@H](CCC(=O)O)NC(=O)c1ccccc1,"activity change, negative = inhibition",[10]; at 17.2 µM (top of the series),0.378% (inactive)
same,"activity change, negative = inhibition",[10]; at 38 µM (top of the series),-3.39% (inactive)
same,Potency,[2],inactive
same,"activity change, negative = inhibition",[3]; at 17.2 µM (top of the series),-4.73% (inactive)
same,"activity change, negative = inhibition",[3]; at 38 µM (top of the series),-3.22% (inactive)
same,"activity, negative = inhibition",[4]; at 17.2 µM (top of the series),-4.56% (inactive)
same,"activity, negative = inhibition",[4]; at 38 µM (top of the series),-1.87% (inactive)
same,Potency,[11],> 46 µM (inactive) and > 20.6 µM (inactive)
same,Potency,[5],> 46 µM (inactive) and > 20.6 µM (inactive)
same,Potency,[6],inactive
same,Potency,[7],inactive
same,"activity change, negative = inhibition",[9]; at 25.7 µM (top of the series),0.554% (inactive)
same,max response,[9]; [17],5.84%
same,max response,[9]; [18],4.96%
same,outcome,[13],inactive
same,Potency,[12],inactive
same,"activity, negative = inhibition",[14]; parasite line A,5.79% (inactive)
same,"activity, negative = inhibition",[14]; parasite line B,7.29% (inactive)
C=CCc1ccccc1OC[C@H](O)CNC(C)C,"activity change, negative = inhibition",[10]; at 17.2 µM (top of the series),12.5% (inactive)
same,"activity change, negative = inhibition",[10]; at 38 µM (top of the series),11.9% (inactive)
same,Potency,[2],7.94 µM (active) and 3.16 µM (active)
same,"activity change, negative = inhibition",[3]; at 17.2 µM (top of the series),-2.1% (inactive)
same,"activity change, negative = inhibition",[3]; at 38 µM (top of the series),-5.09% (inactive)
same,"activity, negative = inhibition",[4]; [16],5.89% [at 17.2 µM] (inactive)
same,Potency,[6],inactive
same,Potency,[7],inactive
same,Potency,[15],6.31 µM (active)
same,"activity change, negative = inhibition",[9]; at 25.7 µM (top of the series),0.0029% (inactive)
same,max response,[9]; [17],-4%
same,max response,[9]; [18],-3.45%
same,Potency,[12],inactive
